Targets with a hit are over-represented here; the source holds about 8,800 in all. About 0.5% of all pairs of compound and target were hits. A number with no mark means an inactive call.
Compound: C=CC(=O)N1CCC[C@@H](n2nc(-c3ccc(Oc4ccccc4)cc3)c3c(N)ncnc32)C1 [ibrutinib]
Assay: log2 fold change, soluble protein after heating vs DMSO (PISA); higher = thermal stabilisation; K562 lysate, 10 uM; active = over 0.2 and 3.5 SD of the protein, either way, in both replicates (recomputed)
Procedure, shortened: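 K562 pellets were dounce-homogenised in PBS pH 7.4 with 1 mM MgCl2, and the crude extract at 1 mg/mL protein was treated with 10 μM compound for 30 min. Aliquots were heated for 3 min across 48°C-58°C, pooled, and brought to 0.5% NP-40 at 4°C; soluble protein was the supernatant after 21,000xg for 90 min. Soluble protein was quantified by TMTpro 16plex LC-MS/MS with channel sums equalised, and reported as log2 fold change in thermal stability against DMSO controls, with values from duplicates.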

Sequence of UniProt O43592 (O43592 whole entry, looked up): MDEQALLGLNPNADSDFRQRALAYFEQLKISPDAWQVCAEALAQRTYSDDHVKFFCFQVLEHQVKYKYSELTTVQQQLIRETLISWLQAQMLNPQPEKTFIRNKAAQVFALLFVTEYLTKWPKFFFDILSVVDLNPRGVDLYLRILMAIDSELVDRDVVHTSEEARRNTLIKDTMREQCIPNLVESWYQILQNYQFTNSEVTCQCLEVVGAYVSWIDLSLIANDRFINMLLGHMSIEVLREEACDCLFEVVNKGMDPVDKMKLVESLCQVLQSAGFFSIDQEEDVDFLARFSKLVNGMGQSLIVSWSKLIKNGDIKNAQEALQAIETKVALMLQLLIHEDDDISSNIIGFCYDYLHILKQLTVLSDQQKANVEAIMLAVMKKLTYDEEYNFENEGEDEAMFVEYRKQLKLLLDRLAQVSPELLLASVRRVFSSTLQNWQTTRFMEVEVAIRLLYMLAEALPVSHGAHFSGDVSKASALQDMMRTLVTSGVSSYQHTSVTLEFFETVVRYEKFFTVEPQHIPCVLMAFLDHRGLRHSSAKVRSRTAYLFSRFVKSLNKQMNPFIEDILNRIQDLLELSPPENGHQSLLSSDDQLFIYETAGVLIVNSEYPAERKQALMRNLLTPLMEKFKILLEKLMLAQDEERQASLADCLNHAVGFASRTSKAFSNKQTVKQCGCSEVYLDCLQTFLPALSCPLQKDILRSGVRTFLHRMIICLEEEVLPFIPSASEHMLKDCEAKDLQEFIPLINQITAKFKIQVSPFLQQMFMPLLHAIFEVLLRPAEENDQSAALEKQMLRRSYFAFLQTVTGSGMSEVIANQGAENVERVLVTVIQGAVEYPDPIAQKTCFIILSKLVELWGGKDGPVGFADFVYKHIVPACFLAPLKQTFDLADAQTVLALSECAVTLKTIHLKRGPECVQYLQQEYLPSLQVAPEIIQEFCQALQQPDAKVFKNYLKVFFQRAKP
Sequence of UniProt Q9P253 (Q9P253 whole entry, looked up): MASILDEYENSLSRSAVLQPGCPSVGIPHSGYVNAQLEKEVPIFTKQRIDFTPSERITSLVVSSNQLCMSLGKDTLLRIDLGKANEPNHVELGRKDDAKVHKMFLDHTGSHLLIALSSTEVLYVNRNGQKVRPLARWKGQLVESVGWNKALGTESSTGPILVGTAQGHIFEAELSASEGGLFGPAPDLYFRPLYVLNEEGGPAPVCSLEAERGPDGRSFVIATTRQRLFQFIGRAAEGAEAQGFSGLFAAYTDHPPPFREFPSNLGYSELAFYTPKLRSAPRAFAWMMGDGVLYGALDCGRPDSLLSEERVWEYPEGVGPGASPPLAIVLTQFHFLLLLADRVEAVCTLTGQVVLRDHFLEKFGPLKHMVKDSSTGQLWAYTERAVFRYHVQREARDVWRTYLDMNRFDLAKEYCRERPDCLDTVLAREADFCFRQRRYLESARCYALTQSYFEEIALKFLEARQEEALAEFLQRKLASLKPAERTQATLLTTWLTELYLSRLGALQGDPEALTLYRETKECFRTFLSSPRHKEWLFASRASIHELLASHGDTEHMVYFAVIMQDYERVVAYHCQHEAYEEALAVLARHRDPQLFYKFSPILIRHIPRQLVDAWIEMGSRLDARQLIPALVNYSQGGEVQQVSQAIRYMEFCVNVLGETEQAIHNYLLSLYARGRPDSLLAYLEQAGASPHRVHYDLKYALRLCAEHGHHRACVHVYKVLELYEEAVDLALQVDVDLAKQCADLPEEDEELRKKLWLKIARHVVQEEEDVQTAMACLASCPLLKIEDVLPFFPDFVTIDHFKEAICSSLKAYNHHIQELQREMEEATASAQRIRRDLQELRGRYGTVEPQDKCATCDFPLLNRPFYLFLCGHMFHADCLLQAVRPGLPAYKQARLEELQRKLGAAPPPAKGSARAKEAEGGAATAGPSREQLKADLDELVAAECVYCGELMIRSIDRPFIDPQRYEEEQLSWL
Sequence of UniProt O43149 (O43149 whole entry, looked up): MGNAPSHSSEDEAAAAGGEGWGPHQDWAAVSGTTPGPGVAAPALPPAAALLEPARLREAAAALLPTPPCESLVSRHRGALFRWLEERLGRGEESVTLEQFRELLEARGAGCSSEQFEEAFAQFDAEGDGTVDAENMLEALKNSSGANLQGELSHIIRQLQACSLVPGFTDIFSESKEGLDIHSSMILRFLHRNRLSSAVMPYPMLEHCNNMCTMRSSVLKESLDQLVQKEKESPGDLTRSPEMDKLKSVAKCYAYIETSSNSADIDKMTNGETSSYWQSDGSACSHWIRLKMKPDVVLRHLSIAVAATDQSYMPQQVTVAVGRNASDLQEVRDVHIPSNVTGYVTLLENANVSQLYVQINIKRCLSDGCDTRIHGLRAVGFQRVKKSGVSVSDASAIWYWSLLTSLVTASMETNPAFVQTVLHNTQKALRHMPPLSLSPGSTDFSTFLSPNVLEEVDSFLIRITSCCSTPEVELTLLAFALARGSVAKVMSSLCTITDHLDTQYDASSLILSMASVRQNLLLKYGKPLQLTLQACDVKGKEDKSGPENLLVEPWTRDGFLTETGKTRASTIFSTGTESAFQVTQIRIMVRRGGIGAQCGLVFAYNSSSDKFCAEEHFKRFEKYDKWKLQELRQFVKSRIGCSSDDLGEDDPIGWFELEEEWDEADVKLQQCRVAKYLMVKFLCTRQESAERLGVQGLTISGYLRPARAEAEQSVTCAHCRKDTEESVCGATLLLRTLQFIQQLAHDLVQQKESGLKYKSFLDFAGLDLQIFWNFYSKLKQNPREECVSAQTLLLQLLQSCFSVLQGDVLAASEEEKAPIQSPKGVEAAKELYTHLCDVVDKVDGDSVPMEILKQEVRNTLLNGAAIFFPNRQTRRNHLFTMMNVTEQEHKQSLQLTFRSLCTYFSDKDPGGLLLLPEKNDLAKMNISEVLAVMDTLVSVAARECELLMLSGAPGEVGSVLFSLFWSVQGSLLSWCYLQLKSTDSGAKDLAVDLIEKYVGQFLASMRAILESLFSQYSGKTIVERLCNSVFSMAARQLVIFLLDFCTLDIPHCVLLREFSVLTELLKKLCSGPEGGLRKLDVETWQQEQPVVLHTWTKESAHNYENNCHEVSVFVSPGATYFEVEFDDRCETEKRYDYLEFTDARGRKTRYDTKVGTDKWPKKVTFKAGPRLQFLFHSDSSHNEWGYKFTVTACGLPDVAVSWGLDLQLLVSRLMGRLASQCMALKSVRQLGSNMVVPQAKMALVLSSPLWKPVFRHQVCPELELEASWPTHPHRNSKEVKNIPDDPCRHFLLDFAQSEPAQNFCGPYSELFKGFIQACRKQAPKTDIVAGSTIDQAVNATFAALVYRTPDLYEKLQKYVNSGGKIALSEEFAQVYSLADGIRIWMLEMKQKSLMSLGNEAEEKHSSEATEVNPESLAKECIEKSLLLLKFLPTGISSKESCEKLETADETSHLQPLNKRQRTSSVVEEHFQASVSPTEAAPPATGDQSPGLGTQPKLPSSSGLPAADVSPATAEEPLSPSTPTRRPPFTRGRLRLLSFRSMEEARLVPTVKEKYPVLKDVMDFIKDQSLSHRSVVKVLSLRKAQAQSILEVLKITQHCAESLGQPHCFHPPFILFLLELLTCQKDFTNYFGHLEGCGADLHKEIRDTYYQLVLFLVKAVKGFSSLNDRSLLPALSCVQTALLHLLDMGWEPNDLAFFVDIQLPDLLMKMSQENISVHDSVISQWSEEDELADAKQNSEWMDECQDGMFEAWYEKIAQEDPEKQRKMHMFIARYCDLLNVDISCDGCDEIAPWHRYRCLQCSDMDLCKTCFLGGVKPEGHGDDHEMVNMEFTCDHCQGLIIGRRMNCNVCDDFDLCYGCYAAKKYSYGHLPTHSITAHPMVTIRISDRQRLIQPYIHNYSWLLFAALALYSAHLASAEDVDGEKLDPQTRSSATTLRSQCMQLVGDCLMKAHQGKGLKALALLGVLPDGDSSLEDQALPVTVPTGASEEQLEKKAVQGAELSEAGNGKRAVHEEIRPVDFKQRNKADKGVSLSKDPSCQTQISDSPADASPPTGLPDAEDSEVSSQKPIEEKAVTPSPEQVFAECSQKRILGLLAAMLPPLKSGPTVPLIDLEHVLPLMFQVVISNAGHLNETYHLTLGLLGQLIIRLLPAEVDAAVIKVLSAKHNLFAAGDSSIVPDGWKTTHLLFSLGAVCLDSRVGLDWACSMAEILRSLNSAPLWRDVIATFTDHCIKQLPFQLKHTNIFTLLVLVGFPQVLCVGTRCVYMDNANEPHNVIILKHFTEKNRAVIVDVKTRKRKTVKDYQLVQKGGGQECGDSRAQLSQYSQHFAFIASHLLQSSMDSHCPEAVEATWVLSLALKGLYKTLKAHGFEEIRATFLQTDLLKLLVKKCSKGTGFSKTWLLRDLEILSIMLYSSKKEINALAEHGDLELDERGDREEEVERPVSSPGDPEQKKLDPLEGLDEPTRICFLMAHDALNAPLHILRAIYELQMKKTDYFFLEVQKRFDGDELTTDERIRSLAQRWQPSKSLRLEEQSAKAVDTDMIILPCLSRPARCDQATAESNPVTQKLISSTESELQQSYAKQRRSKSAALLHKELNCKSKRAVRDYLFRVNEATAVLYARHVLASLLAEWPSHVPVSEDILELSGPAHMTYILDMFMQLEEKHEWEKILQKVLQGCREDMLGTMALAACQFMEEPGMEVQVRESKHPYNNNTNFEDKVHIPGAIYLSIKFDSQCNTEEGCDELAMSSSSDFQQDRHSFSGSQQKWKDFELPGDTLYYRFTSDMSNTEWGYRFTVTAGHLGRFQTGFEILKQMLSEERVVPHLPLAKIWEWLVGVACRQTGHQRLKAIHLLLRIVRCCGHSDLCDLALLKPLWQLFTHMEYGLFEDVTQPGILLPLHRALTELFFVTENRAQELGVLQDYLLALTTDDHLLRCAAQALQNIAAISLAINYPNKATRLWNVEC
Sequence of UniProt O00258 (O00258 whole entry, looked up): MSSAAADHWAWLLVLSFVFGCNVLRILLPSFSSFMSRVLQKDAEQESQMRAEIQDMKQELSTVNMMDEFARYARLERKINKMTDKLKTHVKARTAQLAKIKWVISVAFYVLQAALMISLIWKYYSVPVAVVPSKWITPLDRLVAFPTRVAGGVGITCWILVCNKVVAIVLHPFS

Target | log2 fold change
USP9X (UniProt Q93008) | -0.003
ZMYM1 (UniProt Q5SVZ6) | -0.04
ZNF598 isoform 3 (UniProt Q86UK7) | 0.032
VAV1 (UniProt P15498) | -0.057
WDR7 (UniProt Q9Y4E6) | 0.067
VPS11 (UniProt Q9H270) | -0.002
ZNF318 (UniProt Q5VUA4) | 0.022
VAC14 (UniProt Q08AM6) | -0.029
VPS41 (UniProt P49754) | -0.019
ZNHIT6 (UniProt Q9NWK9) | -0.01
ZZEF1 (UniProt O43149) | 0.018
VPS16 (UniProt Q9H269) | 0.009
ZHX1 (UniProt Q9UKY1) | -0.026
ZC3H13 (UniProt Q5T200) | 0.046
VRK1 (UniProt Q99986) | 0.008
VPS54 (UniProt Q9P1Q0) | 0.048
WDR45 isoform 2 (UniProt Q9Y484) | 0.018
XAB2 (UniProt Q9HCS7) | -0.089
YTHDF3 (UniProt Q7Z739) | -0.026
XPO6 (UniProt Q96QU8) | -0.013
WRB (UniProt O00258) | 0.045
XPOT (UniProt O43592) | -0.012
VPS18 (UniProt Q9P253) | -0.007

From the supplement of paper PMC10849652
